Measurements published in PubChem BioAssay (EPA / NIEHS).
Activity calls are given as the source filed them. How the source made its calls: active means hit-call score of the fitted dose curve at least 0.9, where 1 is the maximum; inactive means score below 0.9.

Each compound was assayed on urokinase plasminogen activator (uPA), PLAU (gene 5328) (assay: BSK_KF3CT_uPA: BioMAP Diversity Plus: KF3CT Assay for urokinase plasminogen activator (uPA) Biomarker Activity (AID 2283075)). Settings: primary human keratinocytes with fibroblasts; actives raise or lower the signal.
Method: BSK_KF3CT is a cell-based, multiplexed-readout assay that uses keratinocytes and foreskin fibroblasts, a human skin primary cell co-culture, with measurements taken at 24 hours after chemical dosing in a 96-well plate.BSK_KF3CTA is an assay component measured in the BSK_KF3CT assay. It measures uPA antibody related to regulation of gene expression using ELISA technology.Data from the assay component BSK_KF3CTA was analyzed into 1 assay endpoint. This assay endpoint, BSK_KF3CTA, was analyzed with bidirectional fitting relative to DMSO as the negative control and baseline of activity. Using a type of binding reporter, gain or loss-of-signal activity can be used to understand changes in the signaling as they relate to the gene PLAU. Furthermore, this assay endpoint can be referred to as a primary readout, because this assay has produced multiple assay endpoints where this one serves a signaling function. To generalize the intended target to other relatable targets, this assay endpoint is annotated to the protease intended target family, where the subfamily is serine protease.
The levels of cell surface (or secreted, indicated by the prefix "s") biomarker endpoints were measured by ELISA. Overt cytotoxicity to cells in confluent adherent cultures (all systems other than the BT system) was assessed by measuring total protein levels using sulforhodamine B (SRB) staining in parallel cultures at the time of biomarker measurements, indicated as SRB endpoints. For proliferation assays for adherent cell types, individual cell types are cultured at sub-confluence and relative cell numbers quantified by SRB staining at time points optimized for each system (48 h: 3C and CASM3C systems; 72 h: BT and HDF3CGF systems; 96 h: SAg system). SRB was performed by staining cells with 0.1% SRB after fixation with 10% TCA and reading wells at 560 nm.Viability and proliferation of PBMC (T cells) was quantified by Alamar Blue reduction for the SAg and BT systems. For PBMC viability (referred to as PBMC Cytotoxicity within the assay endpoint names), cells were plated (75,000/well in a 96-well plate) and then chemical samples added for 1 h before addition of activators, SEB and TSST-1 (20 ng/mL final concentration each). Cells were incubated for 90 h. Then, Alamar Blue (20 uL/well) (Invitrogen, Cat DAL1100) was added for 6 h, and the plates were read with a fluorescence microplate reader at 546/580 nm (excitation/emission). For PBMC proliferation, cells were plated and activated as above but incubated for only 16 h prior to addition of Alamar Blue. Plates were read after 6 h.

Row | SMILES | outcome | AC50
1 | CCCCCCCC[Si](OCC)(OCC)OCC | inactive | 
2 | Cc1ccc(C(C)C)cc1 | inactive | 
3 | Cc1oc2c(NC(=O)c3c(Cl)cccc3Cl)cccc2c1C(C)(C)O | inactive | 
4 | O=C(O)c1ccccc1C(=O)OCc1ccccc1 | inactive | 
5 | CN(C)c1ccc(C(=C2C=CC(=[N+](C)C)C=C2)c2ccc(N(C)C)cc2)cc1 |  | 2.85 µM (active)
6 | c1ccc2n[nH]nc2c1 | inactive | 
7 | Cc1c2ccccc2c(C)c2c1ccc1ccccc12 | inactive | 
8 | O=c1[nH]sc2ccccc12 |  | 33 µM (active)
9 | Cc1cccc2ccccc12 | inactive | 
10 | COc1cccc([C@H](O)C2CCN(CCc3ccc(F)cc3)CC2)c1OC | inactive | 
11 | CCN(Cc1cccc(S(=O)(=O)O)c1)c1ccc(C(=C2C=CC(=[N+](CC)Cc3cccc(S(=O)(=O)O)c3)C=C2)c2ccccc2S(=O)(=O)[O-])cc1 | inactive | 
12 | CCCOC(=O)c1cc(O)c(O)c(O)c1 |  | 3.97 µM (active)
13 | Cc1cn([C@H]2C[C@H](N=[N+]=[N-])[C@@H](CO)O2)c(=O)[nH]c1=O | inactive | 
14 | Cc1occc1C(=O)Nc1ccc(C(=O)N2CCC(F)(F)/C(=C\C(=O)N3CCC(N4CCCCC4)CC3)c3ccccc32)cc1 | inactive | 
15 | c1ccc(C[n+]2cccc3ccccc32)cc1 | inactive | 
16 | COCC(C)OCC(C)OCC(C)O (stereo not given) | inactive | 
17 | CN1C(=O)CC[C@H]1c1cccnc1 | inactive | 
18 | Clc1cc(Cl)c2c(c1)N=C1CCCCCN1C2 | inactive | 
19 | Cc1cc(F)ccc1-c1cc(N2CC[C@@H](O)[C@H]2CO)ncc1N(C)C(=O)C(C)(C)c1cc(C(F)(F)F)cc(C(F)(F)F)c1 |  | 12.7 µM (active)
20 | O=C(O)c1ccccc1-n1cc(C(=O)O)c(=O)c2cc(Nc3c(F)cc(F)cc3Cl)c(Cl)cc21 | inactive | 

Row | SMILES | outcome | AC50
21 | CO[C@H]1/C=C/O[C@@]2(C)Oc3c(C)c(O)c4c(O)c(c(/C=N/N5CCN(C)CC5)c(O)c4c3C2=O)NC(=O)/C(C)=C\C=C\[C@H](C)[C@H](O)[C@@H](C)[C@@H](O)[C@@H](C)[C@H](OC(C)=O)[C@@H]1C | inactive | 
22 | Oc1ccc2ccccc2c1 | inactive | 
23 | Clc1ccccc1C(c1ccccc1)(c1ccccc1)n1ccnc1 |  | 9.72 µM (active)
24 | C[C@]12CC[C@@H]3c4ccc(O)cc4CC[C@H]3[C@@H]1CCC2=O | inactive | 
25 | CCN(CC)C(=O)c1cc(S(=O)(=O)Cc2ccccc2)c(N2CCC(c3ccccc3)CC2)cc1N(CC)CCN(C)C | inactive | 
26 | OCCO | inactive | 
27 | CC1(C)NC(=O)N(c2ccc([N+](=O)[O-])c(C(F)(F)F)c2)C1=O | inactive | 
28 | CC(C)(C)c1cc(/C=C2\SC(N)=NC2=O)cc(C(C)(C)C)c1O |  | 12.5 µM (active)
29 | O=C1c2ccccc2C(=O)N1CCc1noc(-c2ccc(CN3CCCCCC3)s2)n1 | inactive | 
30 | OC12N=C(c3ccccc3)SC1Cc1cc(Cl)ccc12 (stereo not given) | inactive | 
31 | CCO[Si](CCCNC(N)=O)(OCC)OCC | inactive | 
32 | CC(O)CC(C)(C)O (stereo not given) | inactive | 
33 | O=C(O)Cc1cc(I)c(Oc2ccc(O)c(I)c2)c(I)c1 | inactive | 
34 | COc1ccc2cc(S(=O)(=O)N[C@H](CC(=O)N[C@H](Cc3ccc(CN4[C@H](C)CCC[C@@H]4C)cc3)C(=O)N(C)C(C)C)c3ccc4c(c3)OCO4)ccc2c1 | inactive | 
35 | Cc1cc2c(cc1C(F)(F)F)N(C(=O)Nc1ccc(Oc3cccnc3C)nc1)CC2 |  | 29.2 µM (active)
36 | CC[C@@H]1C[C@H](N(Cc2cc(C(F)(F)F)cc(C(F)(F)F)c2)C(C)=O)c2cc(C(F)(F)F)ccc2N1C(=O)OC(C)C | inactive | 
37 | CC(C)(C)c1csc(-c2cc3cc(OCc4ccccc4CC(=O)O)ccc3o2)n1 |  | 20.7 µM (active)
38 | O=C1O[C@H]([C@@H](O)CO)C(O)=C1O | inactive | 
39 | C[C@]12CC[C@@H]3c4ccc(O)cc4CC[C@H]3[C@@H]1CC[C@H]2O | inactive | 
40 | O=C=NCCCCCCN=C=O | inactive | 
